# Experimental data as given in PubChem BioAssay AID651644 (National Center for Advancing Translational Sciences (NCATS), 2012).
# Out of some 360,000 compounds screened, about 750 (0.21%) were called active. Another 2% or so got no clear call; they are omitted. The call rests on the fitted dose curve; in most records, active means well fitted falling curve with a large enough effect; inconclusive means small, poorly fitted or top-dose-only effect; inactive means no such curve, though single readings can be large or run the other way. What follows is part of a selection rich in actives, with near analogues and random picks from the rest.
# Assay: qHTS Assay for Inhibitors of the HIV-1 protein Vpr; further: nearly all actives have a fitted effect of over 50% in size
# Conditions: S. pombe RE007 Vpr strain, BacTiter-Glo ATP luminescence, 24 h; series mostly up to 92.2 µM; activity change, negative = less growth: at the top concentration
# Source text: Human immunodeficiency virus type 1 (HIV-1), the causative agent of AIDS, contains a protein called viral protein R (Vpr) that plays an important role in the viral life cycle and the pathogenesis of HIV-1.
# These Vpr specific activities include cytoplasmic-nuclear shuttling, induction of cell cycle G2 arrest and cell killing. The cytoplasmic-nuclear shuttling is believed to participate in nuclear transport of the proviral integration complex (PIC). The cell cycle G2 arrest induced by Vpr is thought to suppress human immune functions by preventing T cell clonal expansion and to provide an optimized cellular environment for maximal levels of viral replication. In addition, Vpr induces apoptosis, which may contribute to the depletion of CD4 T cells in HIV-infected patients. Since the Vpr-specific activities have been linked to such clinical manifestation of AIDS as activation of viral replication, suppression of host immune responses and depletion of CD4+ T-lymphocytes, identification of new molecular probes that can inhibit the Vpr activities could potentially provide a new approach to reduce Vpr-mediated detrimental effects in HIV-infected patients, and thus prolong patient's lives. Currently, there are no anti-Vpr drugs.
# A fission yeast (Schizosaccharomyces pombe) model system for the Vpr studies has been developed which measures HIV-1 Vpr-induced cell death. This assay will be used for to screen the NIH Molecular Libraries Small Molecule Repository (MLSMR) identify small molecule HIV-1 Vpr inhibitors.
# NIH Chemical Genomics Center [NCGC]
# NIH Molecular Libraries Probe Centers Network [MLPCN]
# Assay Submitter (PI): Richard Zhao, University of Maryland
# The fission yeast RE007 strain was used, which carries a single integrated copy of HIV-1 vpr gene in the yeast chromosome. The starting culture was frozen stock 100ul of yeast RE007 in 150ml of *PMG+AL medium, Incubation in 30 degree plus 99% humidity for 18 hours. Next day dispensed 2.5ul of PMG+AL medium in each well to 1536 well white solid plate, then 23nL compound were delivered to each well using a pin tool. Check OD for overnight culture and add cell density at 0.01 for each well, incubation in 30 degree plus 99% humidity for 24 hours. After add 5 ul of *BacTiter/Glo detect reagent to each well at room temperature for 5 minutes then to red out results with Viewlux CCD camera.
# On the % scale 0 is the no-effect control and ±100 the full control effect.
Compound,"activity change, negative = less growth",Potency
Cc1ccc(S(=O)(=O)N(c2cccc(C)c2)C2CCS(=O)(=O)C2)cc1 (stereo not drawn),-5.48% (inactive),
COc1ccccc1C(=O)NCc1nnc(SC(C)C(=O)Nc2nccs2)n1C (stereo not drawn),2.26% (inactive),
CCC1=C(OC(=O)N(CC)CC)N2C(=O)OC(=NCCc3c[nH]c4ccccc34)[C@]2(C)[C@H]2C1=CC[C@H]1C(=O)N(CC)C(=O)[C@H]12,5.02% (inactive),
Cc1nnsc1C(=O)Nc1cccc(Cl)c1C,-7.71% (inactive),
Cc1ccc2cc3cc(C(=O)N4CCCCCC4)oc3nc2c1,-12.2% (inactive),
CCc1nnc(NC(=O)CSCc2cc(=O)n3cc(C)sc3n2)s1,7.37% (inactive),
Cc1ccc(OCCCCc2c(C)n[nH]c2C)cc1,1.1% (inactive),
NC1=C([N+](=O)[O-])C(c2ccccc2)C2=C(CCCC2=O)O1 (stereo not drawn),1.87% (inactive),
O=C(Nc1ccc(S(=O)(=O)N2CCc3ccccc3C2)cc1)c1ccccc1,-4.11% (inactive),
CCCCc1c(O)nc2n(c1=O)CCS2,-2.61% (inactive),
NNC(=O)C1CCCn2c1nc1sc3c(c1c2=O)CCCC3 (stereo not drawn),12% (inactive),
CCCNC(=O)c1ccccc1NC(=O)CSCc1ccc(OC)cc1,-1.72% (inactive),
O=C(Nc1ccc(Br)cn1)c1ccc([N+](=O)[O-])o1,,17.8 µM (active)
O=C(Nc1cccc2ccccc12)c1onc2c1CCCC2,,14.1 µM (active)
O=C(NCCc1ccccn1)c1cccnc1Oc1ccc(Cl)cc1,2.12% (inactive),
COc1ccc(N=Nc2c(-c3ccc(OC)cc3)[nH]oc2=O)cc1,-3.2% (inactive),
COc1ccccc1N1CCN(S(=O)(=O)c2ccc3c(c2)NC(=O)CS3)CC1,-1.45% (inactive),
Fc1ccccc1N=C1Nc2cccc3cccc1c23,,25.1 µM (active)
NC(=O)Nc1ccccc1C(=O)NCCc1ccccc1,-0.111% (inactive),
CCCCn1c(N)c(N(CCC(C)C)C(=O)COC(=O)c2ccc(CC)cc2)c(=O)[nH]c1=O,27.2% (inactive),
Cc1cc(C)cc(NC(=O)Cn2cnc3c(nnn3Cc3ccc(F)cc3)c2=O)c1,18.1% (inactive),
COc1ccc(C(C)NC(=O)C2CCCC2)cc1 (stereo not drawn),16.1% (inactive),
CCc1nc2c(OCCOc3ccccc3)cccn2c1N(C=O)Cc1ccc(OC)cc1,-28.1% (inactive),
CCn1ncc(C2=NOC(C(=O)N3CCN(c4ccccc4)CC3)C2)c1C (stereo not drawn),-2.91% (inactive),
C=CS(=O)c1sc(Cl)c(N2CCOCC2)c1[N+](=O)[O-] (stereo not drawn),,12.6 µM (active)
CC1Cc2ccccc2N1C(=O)c1cc2sccc2n1Cc1ccccc1 (stereo not drawn),9.42% (inactive),

Compound,"activity change, negative = less growth",Potency
Cc1cccc(C)c1NC(=O)Nc1ccccc1-n1ccnc1,-10.5% (inactive),
CCOc1ccc2[nH]c3nc(SCC(=O)NC4CCCC4)nnc3c2c1,5.5% (inactive),
O=C(CCn1nnnc1CN1CCOCC1)N1CCC(c2ccccc2Cl)C1 (stereo not drawn),3.11% (inactive),
CC1CCc2c(sc3nc4n(c(=O)c23)CCS4)C1 (stereo not drawn),,12.6 µM (active)
O=C(O)c1ccc(N=NN2CCOCC2)cc1,3.61% (inactive),
O=C(O)c1cscn1,8.48% (inactive),
Cc1cccc(NS(=O)(=O)c2ccc(-c3cnc(C4CC4)o3)cc2)c1,-3.01% (inactive),
Cc1cccc(N2CCN(Cc3nc(C4CC4)no3)CC2)n1,-6.17% (inactive),
CCCOc1ccc(NC(=O)CC2C(=O)N(C)C(=S)N2Cc2ccc3c(c2)OCO3)cc1 (stereo not drawn),26.4% (inactive),
CCCCCCCCc1c(O)nc(-n2[nH]c(C)c(CCO)c2=O)[nH]c1=O,1.19% (inactive),
CC1(C)Cc2c(sc(NC(=O)C(=O)N3CCOCC3)c2C#N)CO1,-3.12% (inactive),
Cc1c(C(=O)OCC(=O)N(CCC#N)c2ccccc2)oc2c1ccc1ccccc12,-3.92% (inactive),
O=C(NC1CCCC1)C(c1c(F)cccc1Cl)N(C(=O)c1csnn1)C1CC1 (stereo not drawn),5.17% (inactive),
Cc1ccc(NC(=O)C2CCC(C(C)(C)C)CC2)cc1S(=O)(=O)N1CCOCC1 (stereo not drawn),-5.98% (inactive),
COc1ccc(NC(=O)c2cccc(Cl)c2)c[n+]1[O-],-16.9% (inactive),
Cc1ccccc1-n1nc(C)c2c1N=C1C(Cl)=CC(Cl)=CN1C2c1ccc(C(=O)O)cc1 (stereo not drawn),-12% (inactive),
COc1ccc(C(O)C(O)(C(=O)OC(C)C)c2ccc(C)cc2)cc1 (stereo not drawn),2.24% (inactive),
CCOC(=O)c1ccc(-n2c(C)nc3c(cnn3-c3ccccc3C)c2=O)cc1,-1.39% (inactive),
O=C(Cn1cc(C(F)(F)F)ccc1=O)Nc1ccc2c(c1)OCCO2,1.56% (inactive),
CC[C@]1(C(=O)OC)[C@H]2C(=O)N(C)C(=O)[C@H]2[C@H]2CN(C)C(=NCc3ccccc3)N21,-7.99% (inactive),
O=C(NCC1CCCCC1)c1cc(S(=O)(=O)N2CCCCC2)ccc1N1CCOCC1,-20.1% (inactive),
COc1ccc(-c2cc(C3CCN(c4ncccc4[N+](=O)[O-])CC3)[nH]n2)cc1,12% (inactive),
O=C(CCN1CCc2ccccc2C(O)(c2ccccc2)C1)c1ccc2c(c1)OCCO2 (stereo not drawn),,5.62 µM (active)
CC1(C)CC[C@]2(C(=O)O)CC[C@]3(C)C(=CCC4[C@@]5(C)CC[C@H](O)C(C)(C)C5[C@H](O)C[C@]43C)[C@@H]2C1 (stereo partly drawn),65.6% (inactive),
CCC(C)c1ccccc1N1CC(C(=O)N2CCN(S(=O)(=O)c3ccc(F)cc3)CC2)CC1=O (stereo not drawn),6.94% (inactive),
COC1=CC(=O)OC(c2ccc(OC)cc2)C1 (stereo not drawn),3.06% (inactive),

Compound,"activity change, negative = less growth",Potency
Cc1cccc(C(=O)N2CCCC(Nc3ccc(C(C)C)cc3)C2)n1 (stereo not drawn),-10.3% (inactive),
Oc1ccccc1CNc1ncc(Br)cc1Br,,35.5 µM (active)
CCCCCCCCCCCCn1ccc(=N)cc1,,11.2 µM (active)
CC1=C(C(=O)Nc2ccccc2)S(=O)(=O)CCO1,14.7% (inactive),
Cc1cc(C)c2c(n1)sc1c(=O)n(-c3ccccc3)c(=O)[nH]c12,-0.636% (inactive),
COc1cc(/C=N/O)cc(Br)c1OCc1cccc(Cl)c1,,10 µM (active)
O=C(NC(c1ccc(-c2ccccc2)cc1)c1cnccn1)C1CCN(CCOc2ccc(Cl)cc2Cl)CC1 (stereo not drawn),-8.16% [at 18.4 µM] (inactive),
COCCCNC(=O)C1CCN(c2ccc(N3CCOCC3)nn2)CC1,-8.78% (inactive),
COc1ccc(N2C(=O)CC(N3CCC(C(N)=O)CC3)C2=O)cc1 (stereo not drawn),,25.1 µM (active)
COC(=O)C1CCN(C(=O)COC(=O)c2cc(S(=O)(=O)N3CCOCC3)ccc2C)CC1,13.4% (inactive),
Cc1nn(CC(=O)N2CCCCC2)c(=O)c2nn(-c3ccccc3)c(C)c12,-10.5% (inactive),
O=C(NNC1CC(=O)N(c2cccc(Cl)c2)C1=O)c1cccnc1 (stereo not drawn),-7.49% (inactive),
O=C1C=CC(=O)N1c1ccc(N2CCCCC2)cc1,,2.82 µM (active)
CCOc1ncccc1C(=O)Nc1ccc2c(c1)OCCO2,0.0868% (inactive),
CCC1Nc2ncnc(N3CCN(c4ccccc4)CC3)c2N(Cc2ccc(Cl)cc2)C1=O (stereo not drawn),-10.5% (inactive),
NNc1cccc(C=Cc2ccccc2)cc1=O,,28.2 µM (active)
CC(C)NC(=O)CSc1ccccc1C(=O)NCc1ccc2c(c1)OCO2,-6.89% (inactive),
CN(C)C(=O)c1cccc(-c2cnc3sc(NCc4ccc5c(c4)OCO5)nn23)c1,17.8% (inactive),
C[C@H](CO)N1C[C@H](C)[C@@H](CN(C)Cc2ccc3c(c2)OCO3)OCc2cnnn2CCCC1=O,3.04% (inactive),
O=C1COc2ccc(C(=O)COC(=O)CCOc3ccccc3)cc2N1,2.66% (inactive),
COc1ccc(C(CNC(=O)c2cc(S(=O)(=O)Nc3cccc(C)c3)ccc2C)N2CCCC2)cc1 (stereo not drawn),-11% (inactive),
CCOC(=O)c1ccc(N2C(=O)CC(Sc3nc(O)c(CC)c(=O)[nH]3)C2=O)cc1 (stereo not drawn),-7.6% (inactive),
Cc1nn(CCCC(=O)NCc2ccccc2Cl)c(=O)c2nccn12,-1.04% (inactive),
CCOc1ccc(-c2ccc(SCC(=O)N3CCOCC3)nn2)cc1,1.07% (inactive),
CC(NC(=O)COC(=O)c1ccc(Cl)cc1O)c1ccc(F)cc1 (stereo not drawn),14.6% (inactive),
CN(C)NC(=O)C(NC(=O)c1ccc(N)cc1)C12CC3CC(CC(C3)C1)C2 (stereo not drawn),-5.22% (inactive),

Compound,"activity change, negative = less growth",Potency
COc1ccc(C(=O)Nc2ccccc2C(=O)N/N=C/c2ccccc2OC)cc1,,35.5 µM (active)
COP1(=O)C[C@@H](O)[C@@H](O)[C@@H](COCc2ccccc2)O1 (stereo partly drawn),0.0821% (inactive),
C=CCOc1ccc(/C=C/C(=O)OCC(=O)NC2CCCCCC2)cc1,-3.31% (inactive),
COc1ccc(CN2C(=O)C(CC(=O)NCc3cccc4ccccc34)CC(C(=O)N3CCOCC3)=C2C)cc1 (stereo not drawn),-10.7% (inactive),
Cc1[nH]nc(SCC(=O)NCC(C)C)c1[N+](=O)[O-],7.56% (inactive),
CCOC(=O)N(Cc1ccccc1)C1CC1,12.2% (inactive),
O=C(Nc1ccccc1F)c1ccc(Cn2cc(Br)cn2)cc1,4.37% (inactive),
COC(=O)c1ccc(CNC(=O)c2ccc3oc(C(C)C)nc3c2)cc1,-1.64% (inactive),
CC1CCCC(C)N1C(=O)CN1CCN(c2nc(-c3ccc(F)cc3)cs2)CC1 (stereo not drawn),2.33% (inactive),
Cc1nonc1C(=O)N/N=C/c1ccc(O)cc1,,25.1 µM (active)
O=S(=O)(NCCS(=O)(=O)N1CCN(c2ccccc2)CC1)c1ccc(F)cc1,-2.52% (inactive),
Cc1ccc(S(=O)(=O)N(CC(O)CN2C(=O)NC(C)(C)C2=O)c2cccc([N+](=O)[O-])c2)cc1 (stereo not drawn),51.3% (inactive),
COC(=O)c1cc(C(=O)OC)cc(N2C(=O)CC(N3CCN(c4ccccc4)CC3)C2=O)c1 (stereo not drawn),-22.8% (inactive),
CCOc1ccc(CCNC(=O)CSc2cc(=O)n(C)c3ccc(Cl)cc23)cc1OCC,-8.18% (inactive),
COc1ccc(C(=O)C(OP(=O)(OC)OC)c2ccccc2OC)cc1 (stereo not drawn),-2.08% (inactive),
CC(NC(=O)COC(=O)C1CCN(S(=O)(=O)c2ccccc2C(F)(F)F)CC1)c1ccccc1 (stereo not drawn),-18.4% (inactive),
CN1CCN(C(=O)c2ccccc2NC(=O)COc2ccccc2Cl)CC1,-2.68% (inactive),
COc1ccc(CCN(C)C(=O)C23CC4CC(CC(Cl)(C4)C2)C3)cc1OC,10.3% (inactive),
O=C(Nc1ccc(F)cc1)Nc1nnc([C@H]2C[C@H](O)[C@@H](CO)O2)s1,3.26% (inactive),
Cc1ccc(S(=O)(=O)NCC(=O)N(CC(=O)NC(C)(C)C)Cc2cccs2)cc1,4.4% (inactive),
Cc1ccc(C)c(-n2cc(CN3CCN(C(=O)c4ncn[nH]4)CC3)c(-c3ccccc3)n2)c1,2.12% (inactive),
CN(C)C(CNC(=O)c1cc(Br)c(Br)s1)c1ccco1 (stereo not drawn),3.37% (inactive),
O=C(O)CCCn1cc(NC(=O)COc2cccc(Cl)c2)cn1,11.7% (inactive),
O=S1(=O)CCOC[C@H](CC2CCCCC2)N1Cc1ccc(F)cc1,-0.533% (inactive),
CCOC(=O)c1ccc(N2C(=O)CC(N(C)Cc3ccccc3)C2=O)cc1 (stereo not drawn),,12.6 µM (active)
